Test results from PubChem BioAssay (NCI).
Compounds without any hit were thinned out: in the full panel of roughly 79,000, 15% have a hit. Activity calls are given as the source filed them. No stated cut-off is given here; in the data, active means growth inhibition above about 70%; inactive means the rest.

Columns and labels:
[1] = NCI Yeast Anticancer Drug Screen. Data for the rad52 strain (AID 147);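 further: 0% = growth of vehicle-treated control cultures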; conditions: S. cerevisiae rad52 mutant growth inhibition, stronger effect = higher value
Method in brief: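 Yeast strain carrying a DNA damage repair alteration was exposed to test compounds. Growth inhibition was measured relative to vehicle-treated controls.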

[2] = NCI Yeast Anticancer Drug Screen. Data for the wt1 strain (AID 149);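 further: 0% = growth of vehicle-treated wt1 cultures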; conditions: S. cerevisiae wt1 strain (SPY 50644) growth inhibition, stronger effect = higher value
Method in brief: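 Readout: yeast growth inhibition, normalised to vehicle controls, in the wt1 strain exposed to test compounds.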

[3] = NCI Yeast Anticancer Drug Screen. Data for the rad50EPP+ strain (AID 151);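 further: 0% = growth of vehicle-treated control cultures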; conditions: S. cerevisiae rad50 mutant strain, stronger effect = higher value
Method in brief: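 Yeast strain carrying rad50 alteration (rad50EPP+) exposed to compounds; growth inhibition measured relative to vehicle-treated controls.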

[4] = NCI Yeast Anticancer Drug Screen. Data for the rad50 strain (AID 155);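 further: 0% = growth of vehicle-only cultures of the same strain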; conditions: S. cerevisiae rad50 strain growth inhibition, stronger effect = higher value
Method in brief: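 Compounds were tested on a yeast strain with an engineered DNA damage repair alteration; the reported value is growth inhibition normalised to vehicle treatment.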

[5] = NCI Yeast Anticancer Drug Screen. Data for the mec2-1 strain (AID 157); conditions: S. cerevisiae mec2-1 strain, stronger effect = higher value
Method in brief: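 mec2-1 yeast strain, carrying an alteration in DNA damage repair or cell cycle control, was exposed to compounds; growth inhibition was measured relative to vehicle-treated controls.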

[6] = NCI Yeast Anticancer Drug Screen. Data for the rad14 strain (AID 159);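 further: 0% = growth of vehicle-treated control cultures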; conditions: S. cerevisiae rad14 strain growth inhibition, stronger effect = higher value
Method in brief: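 Compound-treated yeast with a defined DNA-repair lesion; growth inhibition normalised to vehicle-treated cultures.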

[7] = NCI Yeast Anticancer Drug Screen. Data for the sgs1 mgt1 strain (AID 161);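 further: 0% = growth of cultures given vehicle only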; conditions: S. cerevisiae sgs1 mgt1 strain, stronger effect = higher value
Method in brief: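 Compounds are added to genetically altered yeast, and growth is compared with cultures given vehicle alone to give percent inhibition.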

[8] = NCI Yeast Anticancer Drug Screen. Data for the CLN2oe strain (AID 163);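 further: 0% = growth of vehicle-only control cultures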; conditions: S. cerevisiae CLN2oe strain, stronger effect = higher value
Method in brief: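 Yeast cells carrying a defined cell-cycle control alteration were exposed to test compounds. Growth inhibition was scored against vehicle-treated control cultures.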

[9] = NCI Yeast Anticancer Drug Screen. Data for the cln2 rad14 strain (AID 165);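 further: 0% = growth equal to vehicle treated cultures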; conditions: S. cerevisiae cln2 rad14 strain, stronger effect = higher value
Method in brief: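 Yeast carrying cln2 and rad14 alterations (cell cycle control and DNA damage repair) were exposed to compounds. Growth inhibition was measured against vehicle-treated controls.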

[10] = NCI Yeast Anticancer Drug Screen. Data for the bub3 strain (AID 167); conditions: S. cerevisiae bub3 mutant strain, stronger effect = higher value
Method in brief: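 Growth of a checkpoint-deficient yeast mutant is measured after compound exposure. Values represent inhibition relative to vehicle.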

[11] = NCI Yeast Anticancer Drug Screen. Data for the wt2 strain (AID 169);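 further: 0% = growth of vehicle-treated yeast cultures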; conditions: S. cerevisiae wt2 strain growth inhibition, stronger effect = higher value
Method in brief: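 Yeast cells were exposed to test compounds, and growth inhibition was measured relative to vehicle-treated controls.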

[12] = NCI Yeast Anticancer Drug Screen. Data for the mlh1 strain (AID 171);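 further: 0% = growth of vehicle-treated control cultures of the same strain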; conditions: S. cerevisiae mlh1 strain growth inhibition, stronger effect = higher value
Method in brief: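 Yeast carrying a defined genetic alteration in DNA damage repair or cell cycle control were exposed to test compounds. Growth inhibition was measured relative to vehicle-treated controls.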

[13] = NCI Yeast Anticancer Drug Screen. Data for the sgs1 strain (AID 173);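 further: 0% = growth of vehicle-only control cultures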; conditions: S. cerevisiae sgs1 mutant, stronger effect = higher value
Method in brief: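 Yeast mutant strains carrying defined defects in DNA damage repair or cell cycle control were exposed to test compounds. Growth inhibition was scored against vehicle-treated controls.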

[14] = NCI Yeast Anticancer Drug Screen. Data for the mlh1 rad18 strain (AID 175); conditions: S. cerevisiae mlh1 rad18 strain growth inhibition, stronger effect = higher value
Method in brief: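 Growth inhibition of the yeast strain was measured after compound exposure and expressed relative to vehicle-treated controls. The strain carries defined defects in DNA damage repair.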

[15] = NCI Yeast Anticancer Drug Screen. Data for the rad18 strain (AID 177); conditions: S. cerevisiae rad18 mutant growth inhibition, stronger effect = higher value
Method in brief: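 Yeast carrying a defined DNA damage repair alteration were exposed to compounds. Growth inhibition was expressed relative to vehicle-treated controls.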

[16] = at 5.0 µM (retest, dose inferred, filed as 0.5)
[17] = at 50.0 µM (retest, dose inferred, filed as 5.0)

Measured: growth inhibition

C/C(=N\NC(=S)NNC(=S)N(C)c1ccccc1)c1ccccn1
inactive: [1]; at 1.2 µM 9% | [1]; at 3.7 µM 40% | [2]; at 1.2 µM -4% | [2]; at 3.7 µM 46% | [3]; at 1.2 µM 11% | [3]; at 3.7 µM 5% | [4]; at 1.2 µM -9% | [4]; at 3.7 µM 37% | [4]; [16] -19% | [5]; at 1.2 µM 18% | [5]; at 3.7 µM 25% | [5]; [16] 10% | [6]; at 1.2 µM -6% | [7]; [16] 0% | [8]; at 1.2 µM 17% | [8]; at 3.7 µM 13% | [9]; [16] 29% | [10]; at 1.2 µM -17% | [10]; at 3.7 µM 21% | [11]; at 1.2 µM 9% | [11]; at 3.7 µM 22% | [12]; at 1.2 µM 21% | [12]; at 3.7 µM 41% | [13]; at 1.2 µM 13% | [13]; at 3.7 µM 64% | [14]; [16] 27% | [15]; at 1.2 µM 16% | [15]; at 3.7 µM 31%
active: [1]; at 11.0 µM 97% | [1]; at 33.0 µM 98% | [1]; at 100.0 µM 83% | [2]; at 11.0 µM 97% | [2]; at 33.0 µM 98% | [2]; at 100.0 µM 86% | [3]; at 11.0 µM 92% | [3]; at 33.0 µM 98% | [3]; at 100.0 µM 81% | [4]; at 11.0 µM 97% | [4]; at 33.0 µM 97% | [4]; [17] 98% | [4]; at 50.0 µM 87% | [4]; at 100.0 µM 83% | [5]; at 11.0 µM 98% | [5]; at 33.0 µM 99% | [5]; [17] 99% | [5]; at 50.0 µM 90.5% | [5]; at 100.0 µM 82% | [6]; at 3.7 µM 71% | [6]; at 11.0 µM 97% | [6]; at 33.0 µM 98% | [6]; at 100.0 µM 79% | [7]; [17] 98% | [7]; at 50.0 µM 88.5% | [8]; at 11.0 µM 97% | [8]; at 33.0 µM 98% | [8]; at 100.0 µM 79% | [9]; [17] 99% | [9]; at 50.0 µM 86.3% | [10]; [16] 82% | [10]; at 11.0 µM 97% | [10]; at 33.0 µM 97% | [10]; [17] 98% | [10]; at 50.0 µM 87.2% | [10]; at 100.0 µM 83% | [11]; at 11.0 µM 97% | [11]; at 33.0 µM 99% | [11]; at 100.0 µM 90% | [12]; at 11.0 µM 97% | [12]; at 33.0 µM 98% | [12]; at 100.0 µM 83% | [13]; at 11.0 µM 98% | [13]; at 33.0 µM 98% | [13]; at 100.0 µM 88% | [14]; [17] 99% | [14]; at 50.0 µM 84.5% | [15]; at 11.0 µM 98% | [15]; at 33.0 µM 98% | [15]; at 100.0 µM 83%
